Screening data as filed in PubChem.
The entries come from a sample that favours hits as a whole.
ROC1-CUL1 inh – inhibitors of human ROC1-CUL1 ubiquitin ligase activity; E3 ubiquitin-protein ligase RBX1 (Homo sapiens) + Cullin-1 (Homo sapiens), P62877+Q13616; in vitro K48 di-Ub FRET, acceptor:donor ratio, 45 min; inhibition, % at 10 µM; 140,000 tested, 0.6% active; in the data active = inhibition above about 25%
Target sequence (P62877 whole entry, looked up): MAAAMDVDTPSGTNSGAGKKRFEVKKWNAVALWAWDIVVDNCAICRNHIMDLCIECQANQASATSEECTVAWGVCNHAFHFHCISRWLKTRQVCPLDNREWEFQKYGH
Target sequence (Q13616 whole entry, looked up): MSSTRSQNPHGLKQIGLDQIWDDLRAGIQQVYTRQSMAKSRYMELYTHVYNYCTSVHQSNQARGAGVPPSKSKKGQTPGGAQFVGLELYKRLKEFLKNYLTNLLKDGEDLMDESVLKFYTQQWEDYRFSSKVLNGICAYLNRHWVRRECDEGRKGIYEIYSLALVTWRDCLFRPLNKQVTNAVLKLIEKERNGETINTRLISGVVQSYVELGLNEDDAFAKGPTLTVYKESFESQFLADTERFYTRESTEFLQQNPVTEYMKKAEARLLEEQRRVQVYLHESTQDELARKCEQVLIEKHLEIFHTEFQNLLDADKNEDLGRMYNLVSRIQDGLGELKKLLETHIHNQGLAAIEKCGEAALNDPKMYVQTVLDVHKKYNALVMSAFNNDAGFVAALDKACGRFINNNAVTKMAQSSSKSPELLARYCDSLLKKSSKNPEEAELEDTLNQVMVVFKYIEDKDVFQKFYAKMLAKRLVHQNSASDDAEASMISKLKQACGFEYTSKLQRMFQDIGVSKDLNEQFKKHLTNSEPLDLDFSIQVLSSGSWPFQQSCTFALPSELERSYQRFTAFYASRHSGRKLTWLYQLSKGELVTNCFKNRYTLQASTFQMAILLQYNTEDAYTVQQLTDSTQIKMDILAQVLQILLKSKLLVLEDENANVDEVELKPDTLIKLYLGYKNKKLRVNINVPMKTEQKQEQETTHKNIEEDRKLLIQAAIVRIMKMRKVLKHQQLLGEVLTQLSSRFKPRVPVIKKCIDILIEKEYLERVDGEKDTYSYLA
* = called active by the depositor.

What do the screens show for `CCCCCCCC1=NN2C(=N)/C(=C/c3ccccc3C)C(=O)N=C2S1`?
ROC1-CUL1 inh: 1.9

What do the screens show for `O=C1NC(=S)N(c2ccc(Br)cc2)C(=O)/C1=C/c1cn(CC(=O)N2CCCc3ccccc32)c2ccccc12`?
ROC1-CUL1 inh: -9.9

What do the screens show for `CCn1ncc(Br)c1C(=O)Nc1c(C)nn(Cc2cccc(F)c2)c1C`?
ROC1-CUL1 inh: 4.5

Results for COc1cc(NCCCCCCCN)c2ncccc2c1 ?
ROC1-CUL1 inh: -3.3

How did O=C(O)c1cccc(-n2cccc2/C=C2\SC(=O)N(Cc3ccccc3F)C2=O)c1 do in these assays?
ROC1-CUL1 inh: 8.2

How did O=C(CSc1nc(-c2ccccc2)cs1)NC1=NN(c2ccccc2)C(=O)C1 do in these assays?
ROC1-CUL1 inh: -15.6

Results for CC(Sc1nc(-c2ccccc2)c(-c2ccccc2)[nH]1)C(=O)O (configuration not stated) ?
ROC1-CUL1 inh: -3.4

What do the screens show for `CC1CCCCN1c1ncnc2c1oc1ccccc12` (configuration not stated)?
ROC1-CUL1 inh: -0.5

How did CN1C(=O)C(=NC2CCCCC2)C2c3ccccc3C(=O)c3cccc1c32 (configuration not stated) do in these assays?
ROC1-CUL1 inh: 10.9

Results for CC(C)n1ccc(-c2cccc(-c3cncnc3)c2)n1 ?
ROC1-CUL1 inh: -6.4

Results for CCCCC(=O)NC(Nc1sc2c(c1C#N)CCCC2)(C(=O)OCC)C(F)(F)F (configuration not stated) ?
ROC1-CUL1 inh: 9.0

Results for COc1cc(/C=C2/C(=O)NN(c3ccccc3)C2=O)ccc1OCC(=O)Nc1cccc(C)c1 ?
ROC1-CUL1 inh: -1.8

How did CCOC(=O)C1=C(C)N=c2s/c(=C/c3ccsc3)c(=O)n2C1c1ccc(OC)cc1 (configuration not stated) do in these assays?
ROC1-CUL1 inh: 2.4

Results for Cc1ccc(CSc2nc3ccc(NC(=O)C(C)C)cc3s2)cc1 ?
ROC1-CUL1 inh: -7.1

How did CCN=C1CC=CC=C(c2ccc3ccccc3n2)C1=O do in these assays?
ROC1-CUL1 inh: -3.9

What do the screens show for `C=CCc1cccc(/C=N/NC(=O)CSc2nc3ccccc3n2Cc2ccc(C)cc2)c1O`?
ROC1-CUL1 inh: -9.4

What do the screens show for `CCc1ccc(/C=C2\C(=O)NN(c3ccc(I)cc3)C2=O)cc1`?
ROC1-CUL1 inh: 16.5

Results for Cn1ccnc1CN1CCc2onc(-c3ccc(F)c(F)c3)c2C1 ?
ROC1-CUL1 inh: -7.1

Results for Cc1cc(Cl)c2c(N)c(C)cc(C)c2n1 ?
ROC1-CUL1 inh: 91.5*

What do the screens show for `Cc1ccc(N2NC(=O)/C(=C/c3ccc(-c4ccc(S(=O)(=O)Nc5nccs5)cc4)o3)C2=O)cc1`?
ROC1-CUL1 inh: 71.7*

How did Cc1ccc(N=C2C(=O)N(C)c3cccc4c3C2c2ccccc2C4=O)cc1 (configuration not stated) do in these assays?
ROC1-CUL1 inh: -0.6

Results for CN1c2ccccc2C(C)(C)C12CC(c1ccc(/C(=N/O)c3ccccc3)cc1)=NO2 (configuration not stated) ?
ROC1-CUL1 inh: -4.8

How did CC(=O)NS(=O)(=O)c1ccc(-c2ccc(C=C3C(=O)NC(=S)NC3=O)o2)cc1 do in these assays?
ROC1-CUL1 inh: 41.5*

How did CCOC(=O)c1cccc(NS(=O)(=O)c2cc3[nH]c(=O)c(=O)[nH]c3cc2C)c1 do in these assays?
ROC1-CUL1 inh: -1.1

How did COCC(=O)N1CCC(Oc2ccc(C(=O)NC3CCCC3)cc2Cl)CC1 do in these assays?
ROC1-CUL1 inh: 2.0

How did Cc1ccc(OCCCCN2CCNCC2)c(C(C)(C)C)c1 do in these assays?
ROC1-CUL1 inh: 25.1*

How did CN(C)c1ccc2c(c1)OC(=N)C(C#N)C2c1ccc(Br)cc1 (configuration not stated) do in these assays?
ROC1-CUL1 inh: -3.4

Results for CCOc1c(Br)cc(/C=C2/C(=O)N(c3cccc(C(=O)O)c3)N=C2C)cc1OC ?
ROC1-CUL1 inh: 91.1*

Results for O=C(NCc1ccco1)NC1CC(=O)N(C2Cc3ccccc3C2)C1 (configuration not stated) ?
ROC1-CUL1 inh: 0.2

Results for O=C(COC(=O)c1ccc2c(c1)C(=O)N(c1ccc(O)cc1)C2=O)c1ccccc1 ?
ROC1-CUL1 inh: -4.7

How did CC1=NN(c2ccc(C)c(C)c2)C(=O)/C1=C\c1ccc(-c2ccc(S(=O)(=O)c3nccs3)cc2)o1 do in these assays?
ROC1-CUL1 inh: 10.9

Results for CCOc1ccc(NC(=O)N=C2C(=O)N(c3ccccc3)N(C)C2C)cc1 (configuration not stated) ?
ROC1-CUL1 inh: 0.4

Results for CC(=O)Nc1cc([N+](=O)[O-])c(C(=O)O)cc1C(=O)O ?
ROC1-CUL1 inh: -3.0

Results for O=C1CCC(CCC(=O)N2CCC[C@H]2CO)(Cc2ccc3ccccc3c2)N1 (some centres not stated) ?
ROC1-CUL1 inh: 3.0

What do the screens show for `CC(C)(C)OC1CC(O)CC2C(=O)c3c(O)ccc(O)c3C(=O)C12` (configuration not stated)?
ROC1-CUL1 inh: 14.5

What do the screens show for `Cc1ccc(C(=O)NC(C)c2ccc3c(c2)OCCO3)cc1` (configuration not stated)?
ROC1-CUL1 inh: 6.1

What do the screens show for `CCN=C1CC=CC=C(C(=O)/C=C/c2ncccc2C)C1=O`?
ROC1-CUL1 inh: 35.8*

What do the screens show for `COc1cc2oc(=O)cc(C)c2c(OC)c1OC(C)=O`?
ROC1-CUL1 inh: 0.6

Results for CC1(C)CNC(=O)C=C(c2ccccc2)C1 ?
ROC1-CUL1 inh: -1.0

Results for COC(=O)c1ccc(N2NC(=O)/C(=C/c3ccc(C)cc3)C2=O)cc1 ?
ROC1-CUL1 inh: 27.3*

Results for Oc1ccc(NCc2cccc(OCc3ccc(Cl)cc3Cl)c2)cc1 ?
ROC1-CUL1 inh: 38.8*

Results for CCN=C1CC=CC=C(C(=O)/C=C/c2cccc(Cl)c2)C1=O ?
ROC1-CUL1 inh: 7.3

Results for CC(=O)c1ccccc(OC(=O)c2ccccc2)c1=O ?
ROC1-CUL1 inh: 81.0*

How did CCOC(=O)C(NC(=O)CC)(Nc1ccccc1Cl)C(F)(F)F (configuration not stated) do in these assays?
ROC1-CUL1 inh: 12.9
